Assay outcomes (PubChem)
An excerpt weighted towards active compounds, which were near 3.5% of everything screened.
mHTT CaM bind – inhibitors of human mutant huntingtin-calmodulin interaction; P42858; AlphaScreen His-mHTT/GST-CaM binding, luminescence; inhibition, % at 15 µM; 190,000 compounds, 3.6% hits; AID 1671202;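 further: 0% = both proteins with DMSO and 100% = one protein alone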
Pf apPOL inh – Pf-apPOL DNA polymerase inhibition | Recombinant Pf-apPOL, molecular beacon fluorescence, 1.5 h | 210,000 compounds, 0.25% hits | inhibition, % at 10 µM | AID 1794808
* marks the source's active call; other numbers are inactive results; i = inactive; x = not tested or not shown. No stated cut-off is given here; in the data, active means inhibition above about 50%; inactive means the rest.

SMILES	mHTT CaM bind	Pf apPOL inh
COc1cc(N)ccc1Cc1ccc(N)cc1OC	29.2	-1.9
COc1ccc(C2=NN3C(C2)c2cc(Cl)ccc2OC3(C)C)cc1 (configuration not stated)	38.0	-16.3
COc1cc(S(=O)(=O)NCc2ccc3c(c2)OCO3)c(OC)cc1Br	0.5	-8.8
O=C(c1nn2c(C(F)(F)F)cc(-c3ccco3)nc2c1Br)N1CCCC1	6.0	-12.2
COc1cc(C)c(C)cc1S(=O)(=O)n1nnc2ccccc21	88.5*	-2.3
CC1=C(C(=O)Nc2ccc(Br)c(C)c2)C2(CCC(C)CC2)OC1=O (configuration not stated)	99.0*	5.4
COc1ccc(NC(C)=O)cc1NC(=O)Cc1cn(Cc2ccccc2)c2ccccc12	82.9*	-8.5
O=S(=O)(C1CC1)N1CCN(Cc2ccccc2)CC1	-17.1	-7.9
CCC(=O)NC(c1ccc(OC)cc1)c1ccc2cccnc2c1O (configuration not stated)	100.0*	3.8
CC(=O)NC1C(O)OC(CO)C(O)C1O (configuration not stated)	x	-15.7
c1ccc(Cc2nc(N3CCOCC3)c3c4c(sc3n2)CCCC4)cc1	-33.8	0.5
Cc1nc(-c2cccnc2)nc2c1CCC(=O)N2Cc1ccccn1	1.5	-12.1
O=c1c2ccccc2c(-c2ccc(Cl)cc2)nn1-c1cc(N2CCNCC2)ccc1[N+](=O)[O-]	98.0*	2.4
CCCC(=O)NC(c1ccc(OC)c(OC)c1)c1cc(Cl)c2cccnc2c1O (configuration not stated)	25.0	-49.7
O=C1OCCN1C(=O)[C@H]1[C@H](c2ccccc2)C(c2ccccc2)=NN1c1ccccc1	-53.6	2.1
CCc1ccc(CCNC(=O)O[C@@H]2C[C@H]3C[C@@H]2[C@H]2CCCCN2[C@H]3C)cc1	14.3	-13.9
CC(C)CC(=O)N1CCN(c2nc(CN3CCOCC3)cs2)CC1	-3.9	-3.1
O=C1C(=Cc2cccnc2)Oc2cc(OC(=O)C3CCCCC3)ccc21	1.4	-7.8
O=C1/C(=C/c2cccnc2)CN(Cc2ccccc2)C/C1=C\c1cccnc1	14.0	-5.7
CCN1CCN(c2nc(Cc3ccccc3)nc3sc4c(c23)CCCC4)CC1	66.2*	-5.7
O=C(Nc1ccc(C2(C(=O)N3CCN(c4ccc(F)cc4)CC3)CCC2)cc1)C1CC1	4.6	-3.6
COc1ccc(OC)c(C2CC(c3ccc(C)cc3)Nc3nnnn32)c1 (configuration not stated)	5.6	-0.4
COc1cc(/C=C/c2ccc3cccc(O)c3n2)c(Br)cc1O	48.0	-7.5
O=C(NC1CCCCC1)C1CC(=O)N(CCc2c[nH]c3ccc(Cl)cc23)C1 (configuration not stated)	7.6	0.6
O=C(NCc1cc(-c2ccccc2F)on1)c1ncc(-c2ccccc2)o1	-13.0	-2.5
SMILES	mHTT CaM bind	Pf apPOL inh
N=C1S/C(=C\c2ccc(-c3ccc(F)c(Cl)c3)o2)C(=O)N1c1nonc1N	51.0*	0.4
O=[N+]([O-])c1ccc(Cl)cc1Sc1nc2ccccc2[nH]1	-3.0	-6.1
CCOC(=O)C1(N)CCC1	-7.6	x
Cc1cccc(C(=O)Nc2ccc3c(c2)Sc2ncccc2C(=O)N3C)c1	64.8*	-3.1
COc1cc(Nc2nc(-c3cc(C)ccc3C)cs2)c(OC)cc1Cl	73.7*	-0.6
CC1CCCCN1CC(O)COCC12CC3CC(CC(C3)C1)C2 (configuration not stated)	0.1	-4.7
O=S(=O)(Nc1ccc(Nc2ccccc2)c(NS(=O)(=O)c2ccccc2)c1)c1ccccc1	62.9*	-1.8
Cc1ccc(N2CCN(C(=O)c3cccc(F)c3)C(C)C2=O)cc1Cl (configuration not stated)	-0.5	-2.8
CCN(CC)C(=O)c1cn(CC(C)C)c(=O)c2c1c1ccccc1n2C	-1.0	-3.2
COc1ccc(NC(=O)C2CCc3sc(C(=O)N4CCOCC4)cc3C2)cc1Cl (configuration not stated)	21.2	2.1
COc1ccc(OC)c(Nc2ncc3c(n2)CCN(Cc2ccc4c(c2)OCCO4)C3)c1	9.1	4.0
COc1cccc(NC2=C(N3CCCC3)C(=O)c3ccccc3C2=O)c1	100.2*	0.1
C=CCOc1ccccc1CNc1ccccc1F	-87.0	2.6
CCCCNC(=O)[C@@H]1CC=C[C@@H]2CCN(Cc3ccc(Cl)c(Cl)c3)C(=O)[C@@H]21	24.8	-14.9
Cc1cc(S(=O)(=O)N2CCN(S(=O)(=O)c3ccc(Cl)c(C)c3)CC2)ccc1Cl	-2.0	-4.2
CCOc1ccc(NC(=O)Cc2ccc([N+](=O)[O-])cc2)cc1	0.6	-2.1
Cc1ccc(NC(=O)c2c(-c3c(Cl)cccc3Cl)noc2C)c([N+](=O)[O-])c1	18.9	6.1
Cn1ncc(N2CCCC(C(=O)Nc3ccc4c(c3)OCO4)C2)cc1=O (configuration not stated)	71.9*	20.6
Cc1ccc2ccc(C(Nc3ccccn3)c3ccsc3)c(O)c2n1 (configuration not stated)	75.6*	-4.4
C=C[C@H](CC(C)C)N(Cc1ccccc1)S(=O)(=O)N(Cc1ccccc1)[C@@H](C=C)CC(C)C	-11.5	-3.4
Cc1ccc(CC(=O)N2CCCC2c2nc(-c3cccc(Cl)c3)no2)cc1 (configuration not stated)	60.6*	-4.0
Nc1ccc(-c2nc3ccccc3n2CCCOc2ccccc2)cc1	51.0*	11.8
O=C(Cc1cccs1)N1CCCCC1c1nc(-c2cccnc2)no1 (configuration not stated)	-5.1	-2.0
CS(=O)(=O)Oc1ccc2c(c1)OC(=Cc1ccc3c(c1)OCO3)C2=O	-3.9	-5.4
COc1ccc(C(CCN2CCOCC2)c2c(OC)cc(OC)c3c(-c4ccccc4)cc(=O)oc23)cc1 (configuration not stated)	65.9*	-7.8
SMILES	mHTT CaM bind	Pf apPOL inh
O=c1[nH]nc(CSCc2ccc(Cl)cc2)[nH]1	-6.0	-10.9
O=C(Nc1cccc(OC(F)(F)F)c1)c1cn2c(n1)CSCC2	3.0	-7.2
COc1ccc(-c2nc3cc(C)ccn3c2NC(=O)C(Cl)Cl)cc1OC	27.7	7.8
O=C(NC1=NCCS1)c1ccc2nc(-c3ccco3)c(-c3ccco3)nc2c1	71.6*	-3.9
COC(=O)c1ccc(S(=O)(=O)N2CC(c3nc(-c4ccccc4)no3)C2)cc1	29.9	2.6
CCOC(=O)c1c(-c2ccc(OC)cc2)oc2ccc(OC(=O)CC)cc12	-23.0	2.5
CCOc1cc2c(c([N+](=O)[O-])c1)NC(c1ccccc1)C1CC=CC21 (configuration not stated)	57.0*	-2.2
O=C1S/C(=C\c2ccc(F)cc2)C(=O)N1CNc1ccccc1	57.0*	-1.8
Cc1cccc(CC(=O)N2CCC(c3cc(N)on3)CC2)c1	10.5	0.7
O=C(Nc1cccc(Cl)c1)N1CCC2(CC1)Nc1cc(F)ccc1-n1cccc12	94.2*	1.3
Cc1ccc(CNC(=O)C2(C)CCCN(C(=O)Nc3ccc(F)cc3)C2)cc1 (configuration not stated)	4.8	-4.1
CC(=O)Nc1ccc(SC[C@H](c2ccccc2)N2CCN(CCc3ccccc3)CCC2=O)cc1	98.0*	-5.8
CCOc1ccc(-c2cn3ccn(-c4ccc(Br)cc4)c(=O)c3n2)cc1	-2.8	-1.5
Cc1cc(C)cc(C(=O)N2CCC(c3nc(CNC(=O)C4CC4)cs3)CC2)c1	2.4	-0.5
COc1ccccc1OCC(=O)NCC1(O)CCCC1	-2.0	-1.7
O=C(c1ccc(-c2ccccc2)cc1)N1CCN(C(=O)c2cccnc2)CC1	8.9	-8.2
